# Rows were chosen to be rich in hits. Some 3% of all compounds tested hit in one or more screens of this group.
# SENP6 inh: SENP6 protease inhibitors, primary screen, biochemical, luminescence, uHTS | AID 2599, 2010 | Sentrin-specific protease 6 (Homo sapiens), Q9GZR1 | Recombinant SENP6 catalytic domain, aminoluciferin luminescence | 1.8% of 330,000 active | inhibition, % at 10 µM;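 active = inhibition above about 50% at the single tested dose, limit read from the data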;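 note: plate controls were DMSO wells with enzyme for no effect and DMSO wells lacking enzyme for full effect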
# SENP8 block-1: SENP8 protease inhibitors, primary screen, biochemical, luminescence. Sentrin-specific protease 8 (Homo sapiens), Q96LD8. purified SENP8, Z-RLRGG-aminoluciferin cleavage. inhibition, % at 10 µM. 1.2% of 330,000 active; in the data active = inhibition above about 50%
# C8 TRAIL sens: viability loss with TRAIL in NB7+C8 cells, primary screen, TRAIL sensitizer project, cell-based, ATPlite luminescence. inhibition (viability loss, TRAIL sensitization), % at 10 µM. 1% of 360,000 active;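 active = compounds causing at least 50% loss of cell viability in the single-dose screen, relative to plate controls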
# SENP8 block-2: human SENP8 protease inhibitors, primary screen, biochemical, fluorescence, Nedd8 protein substrate, uHTS. Sentrin-specific protease 8 (Homo sapiens), Q96LD8. recombinant SENP8. inhibition, % at 20 µM. 0.64% of 360,000 active. AID 602440, 2012; in the data active = inhibition mostly above about 40%, no sharp cut-off; inactive = mostly below about 27%
# PPC-1+TRAIL kill: compounds killing PPC-1 cancer cells with TRAIL present, primary screen, TRAIL potentiator project, ATPLite luminescence, uHTS | AID 1443, 2008 | 0.41% of 220,000 active | cell killing (% activity), % at 4 µM or 5 µM | PPC-1 cells + TRAIL, ATPLite viability luminescence;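 active = cell killing above 50% in the first pass at 4 µM, then a duplicate retest at 5 µM averaging 50% or more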;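 note: plate controls were cells with TRAIL plus DMSO for no effect and medium-only wells lacking cells for full effect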
# SENP7 block: SENP7 protease inhibitors, primary screen, biochemical, luminescence, uHTS; 1.5% of 330,000 active; inhibition, % at 5 µM; recombinant SENP7, Z-RLRGG-aminoluciferin luminescence, 40 min;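 active = inhibition above about 50% at the single test dose, limit read from the data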;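 note: plate controls were DMSO with enzyme for no effect and no enzyme buffer wells for full effect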
# Target sequence (Q9BQF6 706-1050 limits assumed): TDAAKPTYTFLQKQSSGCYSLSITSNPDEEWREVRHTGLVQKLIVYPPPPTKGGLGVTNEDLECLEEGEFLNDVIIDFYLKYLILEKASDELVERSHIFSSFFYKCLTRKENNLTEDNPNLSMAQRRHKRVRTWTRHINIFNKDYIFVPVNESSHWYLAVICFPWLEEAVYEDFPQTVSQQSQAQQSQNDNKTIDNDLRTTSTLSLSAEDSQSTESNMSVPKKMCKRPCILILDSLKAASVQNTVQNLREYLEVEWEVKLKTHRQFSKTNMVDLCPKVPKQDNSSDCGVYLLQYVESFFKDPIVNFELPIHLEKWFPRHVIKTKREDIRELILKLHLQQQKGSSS
# SENP8 confirm: SENP8 protease inhibitors, retest, confirmation, biochemical, luminescence, single concentration; shares compounds with SENP7 block; Recombinant SENP8, Z-RLRGG-aminoluciferin luminescence, 60 min; inhibition, % at 12.5 µM; 40% of 6,200 active;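 active = mean inhibition across replicates above about 50%, limit read from the data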
# SENP6 confirm: SENP6 protease inhibitors, confirmation, biochemical, luminescence, single concentration; recombinant SENP6, Z-RLRGG-aminoluciferin luminescence; AID 488915, 2010; shares compounds with SENP7 block; 58% of 6,200 active; inhibition, % at 12.5 µM
# SENP7 conf: SENP7 protease inhibitors, retest, confirmation, biochemical, luminescence, single concentration. inhibition, % at 12.5 µM. AID 488917, 2010. recombinant SENP7, Z-RLRGG-aminoluciferin luminescence, 40 min. shares compounds with SENP7 block. 69% of 6,200 active
# Casp3 select: caspase-3 protease inhibitors, confirmation, selectivity assay for SENP inhibitor project, biochemical, single concentration; shares compounds with SENP7 block; purified caspase-3, Z-DEVD-aminoluciferin luminescence, 60 min; inhibition, % at 12.5 µM; 60% of 6,200 active;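 active = mean inhibition above about 50%, limit read from the data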;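 note: plate controls were enzyme with DMSO for no effect and wells without caspase-3 for full effect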
# Target sequence (P42574 28-227 limits assumed): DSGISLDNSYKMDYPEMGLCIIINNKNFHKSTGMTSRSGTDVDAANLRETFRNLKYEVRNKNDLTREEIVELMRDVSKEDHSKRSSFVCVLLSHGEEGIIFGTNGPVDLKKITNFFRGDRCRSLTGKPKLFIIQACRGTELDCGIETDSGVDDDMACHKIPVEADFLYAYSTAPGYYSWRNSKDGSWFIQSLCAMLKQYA
# SENP luc ctr: counter-screen for SENP inhibitors: luminescence interference. Pre-incubated SENP8/Z-RLRGG-aminoluciferin, luciferase luminescence interference. inhibition, % at 12.5 µM. shares compounds with SENP7 block. 39% of 6,200 active;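 active = mean inhibition above about 50% when retested at one dose, limit read from the data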;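 note: plate controls were DMSO wells with completed reaction for no effect and substrate without enzyme for full effect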
# Numbers without * were called inactive; i = inactive; / = no result shown.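 Rule for the calls, unless noted: active = mean inhibition above about 50% in the one-dose retest (limit read from the data); inactive = the rest.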
SMILES,SENP6 inh,SENP8 block-1,C8 TRAIL sens,SENP8 block-2,PPC-1+TRAIL kill,SENP7 block,SENP8 confirm,SENP6 confirm,SENP7 conf,Casp3 select,SENP luc ctr
NC(=O)c1ccc(-c2noc(-c3cccc(Cl)c3)n2)cc1,6,14,-4,9,/,58*,-14,-8,8,16,-2
Cc1ccc(O)c(C2=Nc3ccccc3C2(C)C)c1,71*,49,-5,22,10,56*,21,64*,89*,33,28
CC1(C)Cc2c(sc(NC(=O)Nc3ccccc3)c2C(N)=O)CO1,68*,56*,1,-84,/,53*,-3,52*,80*,52*,33
O=C(Nc1ncccc1O)c1ccc(OCC2CCCO2)cc1 (stereo unspecified),45,21,18,-2,/,51*,44,42,77*,82*,49
Fc1ccc(/C=N/Nc2nccnc2Cl)cc1,93*,86*,0,-145,/,94*,93*,93*,100*,96*,92*
CC(=O)Nc1ccc(S(=O)(=O)NC2=C(N3CCN(c4ccc(F)cc4)CC3)C(=O)c3ccccc3C2=O)cc1,63*,29,47,78*,24,44,31,56*,19,53*,-1
O=C(Nc1cc2c3c(c1)CC(=O)N3CCC2)C1CC1,-13,1,-2,0,/,0,/,/,/,/,/
O=C(Nc1nnc([C@@H]2C[C@H](O)[C@@H](CO)O2)s1)NC(c1ccccc1)c1ccccc1,/,/,2,19,/,/,/,/,/,/,/
CN1CCSc2ccc(C(=O)Nc3cc(F)ccc3F)cc21,88*,76*,9,-421,38,89*,86*,86*,96*,79*,25
COc1cc(OC)c(OC)cc1CNC(=O)c1cc(S(=O)(=O)N2CCOCC2)ccc1F,0,1,-20,13,/,6,/,/,/,/,/
O=C(Nc1nc2ccccc2[nH]1)c1cccc(Br)c1,-17,3,34,-11,/,57*,-6,1,3,34,10
COc1ccccc1N(CC(=O)NC1CCCCC1)C(=O)CNC(=O)c1cccs1,-29,-7,-8,3,/,-3,/,/,/,/,/
CC(C)(C)OC(=O)NCc1ccc(CNC(=O)c2nc[nH]c2C(=O)N2CCN(c3ccccc3)CC2)cc1,-28,-3,-5,12,/,-8,/,/,/,/,/
CC(OC(=O)c1cc(=O)[nH]c2ccccc12)C(=O)NC1CCCCC1C (stereo unspecified),-11,-2,8,-316,/,-7,/,/,/,/,/
COc1ccc(-c2cc(-c3ccc(OC)c(OC)c3)n[nH]2)c(O)c1,94*,93*,-7,16,15,96*,97*,98*,102*,86*,95*
CN(c1ccccc1)S(=O)(=O)c1cccc(NC(=O)c2cc3ccccc3oc2=O)c1,12,3,-11,-20,2,6,/,/,/,/,/
CCCCC1(C)NC(=O)N(CC(=O)Nc2ccc(Cl)cc2C)C1=O (stereo unspecified),-20,-5,-5,9,/,6,/,/,/,/,/
Cc1ccc(C(=O)C(C)OC(=O)CCN2C(=O)C3C4C=CC(C5CC45)C3C2=O)cc1 (stereo unspecified),-15,2,-15,5,/,-6,/,/,/,/,/
COc1ccc(Cl)cc1C(=O)NNC(=O)CNC(=O)c1ccco1,19,0,-1,6,/,-4,/,/,/,/,/
CC12CCC(=O)C=C1CCCC2=O (stereo unspecified),/,/,-9,12,/,/,/,/,/,/,/
COc1ccc(C(=O)Nc2nc3ccccc3s2)cc1,96*,89*,60*,-28,/,93*,-9,94*,101*,88*,85*
Cc1cc(-c2nnc(CCC(=O)NCc3cc(F)cc(C(F)(F)F)c3)o2)no1,-17,2,-12,4,/,-2,/,/,/,/,/
COc1cc(OC)c(N2CC(C(=O)NCCC3=CCCCC3)CC2=O)cc1Cl (stereo unspecified),-24,-9,11,12,/,0,/,/,/,/,/
CCOC(=O)c1c(C)oc2c1c(C=NCCC(=O)O)c(O)c1ccccc12,77*,66*,-6,32,18,26,-18,44,20,-3,2
COC(=O)c1ccc(-c2nc(-c3ccc(Br)o3)no2)cc1,0,-5,7,10,17,52*,-13,-7,18,16,2
SMILES,SENP6 inh,SENP8 block-1,C8 TRAIL sens,SENP8 block-2,PPC-1+TRAIL kill,SENP7 block,SENP8 confirm,SENP6 confirm,SENP7 conf,Casp3 select,SENP luc ctr
OC1CNc2c(ccc3ccccc23)C1 (stereo unspecified),/,/,3,-447,/,/,/,/,/,/,/
O=C(NCCc1ccc(Cl)cc1Cl)c1cncc(Br)c1,5,8,14,3,/,3,/,/,/,/,/
O=C(O)c1cccc(-c2noc(-c3cccc(Cl)c3)n2)c1,99*,98*,62*,10,/,101*,99*,100*,103*,98*,96*
Oc1ccc(-c2csc(-c3ccccc3)n2)cc1O,54*,36,22,13,12,29,60*,56*,73*,10,68*
Cc1cc(=O)n2c(nc3ccccc32)[nH]1,3,-2,-5,-270,17,-9,/,/,/,/,/
O=C(O)c1cccc(NC(=O)c2cc(NC(=O)c3ccccc3)cc(NC(=O)c3ccccc3)c2)c1,90*,-2,-7,0,/,10,15,8,0,-5,-5
Cn1c(C(=O)Nc2ccccc2)cc2sccc21,53*,17,2,9,18,38,34,33,68*,36,54*
O=[N+]([O-])c1ccccc1N/N=C/c1cccc(O)c1O,92*,88*,24,55*,15,98*,16,30,20,22,12
CC(=O)Nc1ccc2nc(NC(=O)c3ccc([N+](=O)[O-])s3)sc2c1,64*,41,/,/,5,22,6,8,4,20,-1
O=C(N/N=C/c1ccc(N2CCOCC2)s1)c1ccc(O)cc1,/,/,-1,i,/,/,/,/,/,/,/
